In the library only some 0.9% were active in any assay of this set; here they are far more common.
PPARg SRC-1 ag = PPARgamma-driven SRC-1 recruitment agonism; hit rate 0.41% among 200,000; PPARgamma-SRC-1 coactivator recruitment biochemical assay; activation, % at 8 µM; AID 631; in the data active = activation above about 19%;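 note: 0% = DMSO and 100% = reference agonist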
Target sequence (P37231 whole entry, looked up): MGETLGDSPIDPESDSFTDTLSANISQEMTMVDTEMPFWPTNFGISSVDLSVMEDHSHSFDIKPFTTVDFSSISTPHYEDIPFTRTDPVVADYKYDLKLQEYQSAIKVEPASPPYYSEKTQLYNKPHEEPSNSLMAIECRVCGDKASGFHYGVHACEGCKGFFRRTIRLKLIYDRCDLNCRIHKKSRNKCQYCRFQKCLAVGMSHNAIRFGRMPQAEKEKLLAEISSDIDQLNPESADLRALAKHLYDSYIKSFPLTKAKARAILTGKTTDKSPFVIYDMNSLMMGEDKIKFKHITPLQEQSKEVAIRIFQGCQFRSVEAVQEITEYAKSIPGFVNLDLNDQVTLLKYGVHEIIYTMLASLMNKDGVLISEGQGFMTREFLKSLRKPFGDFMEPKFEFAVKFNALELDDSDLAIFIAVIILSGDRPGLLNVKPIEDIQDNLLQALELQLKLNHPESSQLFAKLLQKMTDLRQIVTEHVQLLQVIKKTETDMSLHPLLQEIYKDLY
SRC3 TRFRET art = flags TR-FRET format artefacts in PPARgamma SRC-3 recruitment agonist screen. TR-FRET artefact counter-screen, PPARgamma/SRC-3 format; active compounds read high. TR-FRET ratio at 8 µM. hit rate 0.39% among 99,000
PPARg SRC-3 ag = PPARgamma-driven SRC-3 recruitment agonism. P37231. biochemical PPARgamma/SRC-3 coactivator recruitment assay. activation, % at 8 µM. hit rate 0.26% among 200,000; in the data active = activation above about 23%;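 note: 0% = DMSO and 100% = reference agonist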
PPARg SRC2 recr = agonists of SRC-2 recruitment by human PPARgamma. P37231. PPARgamma LBD-SRC-2 recruitment, biochemical. activation, % at 8 µM. hit rate 0.34% among 200,000. AID 1032; in the data active = activation above about 22%;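 note: 0% = vehicle and 100% = reference agonist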
SRC2 TRFRET art = counter-screen for PPARgamma SRC-2 recruitment agonists: TR-FRET artefact | active compounds read high | TR-FRET ratio at 8 µM | hit rate 0.4% among 200,000
SRC1 TRFRET art = counter-screen for PPARgamma SRC-1 recruitment agonists: TR-FRET artefact; TR-FRET detection artefact counter-screen, emission ratio; active compounds read high; TR-FRET ratio at 8 µM; hit rate 0.34% among 99,000; AID 1051; in the data active = TR-FRET ratio above about 2300
PPARg SRC2 conf = human PPARgamma SRC-2 recruitment agonism, confirmation; shares compounds with PPARg SRC-3 ag; biochemical SRC-2 recruitment by PPARgamma; activation, % at 8 µM; hit rate 52% among 790; in the data active = activation above about 22%;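 note: 0% = vehicle alone and 100% = reference agonist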
PPARg SRC1 conf = human PPARgamma SRC-1 recruitment agonism, confirmation; hit rate 43% among 790; activation, % at 8 µM; PPARgamma–SRC-1 coactivator recruitment biochemical assay; shares compounds with PPARg SRC-3 ag; in the data active = activation above about 20%;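 note: 0% = vehicle wells and 100% = reference agonist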
PPARg SRC3 conf = confirmation of agonists of SRC-3 recruitment by human PPARgamma; shares compounds with PPARg SRC-3 ag; biochemical PPARgamma-SRC-3 coactivator recruitment, agonist mode; activation, % at 8 µM; hit rate 29% among 790; in the data active = activation above about 24%;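 note: 0% = vehicle wells and 100% = reference agonist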
* marks the source's active call; other numbers are inactive results. Cut-off read from the data, not from the text of the source, unless noted: active = TR-FRET ratio above about 2000; inactive = the rest.

For Cc1ccc(C)n1-c1ccc(-c2nnc3n2CCCCC3)s1 the results were PPARg SRC-1 ag 27*, PPARg SRC-3 ag 12, PPARg SRC2 recr 11, SRC2 TRFRET art 1802, PPARg SRC2 conf 23*, PPARg SRC1 conf 22* and PPARg SRC3 conf 14.
O=c1c2c(-c3cccs3)csc2[nH]c(=S)n1-c1ccccc1 was read as PPARg SRC-1 ag 65*, PPARg SRC-3 ag 82*, PPARg SRC2 recr 43*, SRC2 TRFRET art 2587*, PPARg SRC2 conf 63*, PPARg SRC1 conf 48* and PPARg SRC3 conf 42*.
Screening Cc1cc2c(cc(C(=O)OC(C(=O)NCc3ccco3)C(C)C)n2C)o1 (stereo unspecified) returned PPARg SRC-1 ag -4, PPARg SRC-3 ag 1, PPARg SRC2 recr 10 and SRC2 TRFRET art 1764.
CCn1c(SCC(=O)Nc2cc3oc4ccccc4c3cc2OC)nnc1-c1cccs1 was read as PPARg SRC-1 ag 5, PPARg SRC-3 ag 12, PPARg SRC2 recr 26*, SRC2 TRFRET art 1548, PPARg SRC2 conf 5, PPARg SRC1 conf 0 and PPARg SRC3 conf 2.
`COc1ccc(-c2nnc(SCC(=O)c3[nH]c(C)c(C(C)=O)c3C)o2)cc1` gave PPARg SRC-1 ag 19*, PPARg SRC-3 ag 0, PPARg SRC2 recr 9, SRC2 TRFRET art 1621, PPARg SRC2 conf 4, PPARg SRC1 conf 1 and PPARg SRC3 conf 3.
Screening COc1ccc2c(c1)Sc1ccccc1N2 returned PPARg SRC-1 ag 27*, SRC3 TRFRET art 1823, PPARg SRC-3 ag 13, PPARg SRC2 recr 17, SRC2 TRFRET art 1917, SRC1 TRFRET art 2097, PPARg SRC2 conf 11, PPARg SRC1 conf 14 and PPARg SRC3 conf 13.
Screening CCn1c(=O)cc(SCC(=O)N(C)Cc2ccccc2)c2ccccc21 returned PPARg SRC-1 ag 32*, PPARg SRC-3 ag 34*, PPARg SRC2 recr 47*, SRC2 TRFRET art 2336*, PPARg SRC2 conf 42*, PPARg SRC1 conf 28* and PPARg SRC3 conf 27*.
`CNC(=S)N1N=C(c2ccc(OC)cc2)CC1c1ccc(Cl)cc1Cl` (stereo unspecified) gave PPARg SRC-1 ag 22*, SRC3 TRFRET art 3446*, PPARg SRC-3 ag 16, PPARg SRC2 recr 7, SRC2 TRFRET art 2360*, SRC1 TRFRET art 3403*, PPARg SRC2 conf 18, PPARg SRC1 conf 12 and PPARg SRC3 conf 12.
For COc1cccc(N=C(N)N)c1 the results were PPARg SRC-1 ag 2, SRC3 TRFRET art 1701, PPARg SRC-3 ag 1, PPARg SRC2 recr 7, SRC2 TRFRET art 1665 and SRC1 TRFRET art 1803.
CCn1c(=O)cc(SCC(=O)N2CCN(c3ccccc3OC)CC2)c2ccccc21 was read as PPARg SRC-1 ag 72*, PPARg SRC-3 ag 85*, PPARg SRC2 recr 68*, SRC2 TRFRET art 2834*, PPARg SRC2 conf 53*, PPARg SRC1 conf 37* and PPARg SRC3 conf 34*.
For O=C(c1ccc(Cl)s1)N1CCc2ccccc21 the results were PPARg SRC-1 ag 4, PPARg SRC-3 ag 0, PPARg SRC2 recr 4 and SRC2 TRFRET art 1648.
Screening COC(=O)c1cc2c(-c3ccccc3)cc3ccccn3c-2c1C(=O)OC returned PPARg SRC-1 ag 7, PPARg SRC-3 ag 3, PPARg SRC2 recr 11 and SRC2 TRFRET art 1581.
For Cc1ccc2[nH]c(C)cc(=S)c2c1 the results were PPARg SRC-1 ag 26*, SRC3 TRFRET art 2534*, PPARg SRC-3 ag 22, PPARg SRC2 recr 38*, SRC2 TRFRET art 2363*, SRC1 TRFRET art 2798*, PPARg SRC2 conf 4, PPARg SRC1 conf 7 and PPARg SRC3 conf 5.
CC(Sc1nnc(-c2ccc(Cl)cc2Cl)n1Cc1ccccc1)C(=O)Nc1nccs1 (stereo unspecified) was read as PPARg SRC-1 ag 37*, PPARg SRC-3 ag 18, PPARg SRC2 recr 7, SRC2 TRFRET art 1618, PPARg SRC2 conf 19, PPARg SRC1 conf 28* and PPARg SRC3 conf 26*.
`COc1cc(/C=C(\C#N)C(=O)Nc2cccc3ncccc23)cc(OC)c1OC` gave PPARg SRC-1 ag 9, SRC3 TRFRET art 1573, PPARg SRC-3 ag 24*, PPARg SRC2 recr 10, SRC2 TRFRET art 1527, SRC1 TRFRET art 1866, PPARg SRC2 conf 3, PPARg SRC1 conf 10 and PPARg SRC3 conf 13.
For CCCc1cc(=O)[nH]c(SCC(=O)NC)n1 the results were PPARg SRC-1 ag -3, PPARg SRC-3 ag -3, PPARg SRC2 recr 8 and SRC2 TRFRET art 1598.
`COC(=O)CNC(=O)C1CCN(C(=O)OCc2ccccc2)CC1` gave PPARg SRC-1 ag 5, PPARg SRC-3 ag 11, PPARg SRC2 recr 1 and SRC2 TRFRET art 1580.
CCN(CC)C(=O)c1cn(CCC#N)nc1-c1ccc2c(c1)OCCO2 was read as PPARg SRC-1 ag 12, SRC3 TRFRET art 1364, PPARg SRC-3 ag 3, PPARg SRC2 recr 5, SRC2 TRFRET art 1582 and SRC1 TRFRET art 2134.
CCn1c(=O)cc(SCC(=O)N2CCN(C3CCCCC3)CC2)c2ccccc21 was read as PPARg SRC-1 ag 19*, PPARg SRC-3 ag 37*, PPARg SRC2 recr 35*, SRC2 TRFRET art 2255*, PPARg SRC2 conf 27*, PPARg SRC1 conf 17 and PPARg SRC3 conf 18.
Screening CCOC(=O)c1[nH]c2ccccc2c1NC(=S)Nc1cc(C)ccc1C returned PPARg SRC-1 ag 2, SRC3 TRFRET art 1833, PPARg SRC-3 ag 8, PPARg SRC2 recr 14, SRC2 TRFRET art 1347 and SRC1 TRFRET art 1863.
For O=C(CSc1nc2c(c(=O)n1-c1ccc(F)cc1)SCC2)N1CCCC1 the results were PPARg SRC-1 ag -1, PPARg SRC-3 ag -1, PPARg SRC2 recr 5 and SRC2 TRFRET art 1538.
C(=N\C(/N=C/c1ccco1)c1ccco1)/c1ccco1 was read as PPARg SRC-1 ag 1, SRC3 TRFRET art 1658, PPARg SRC-3 ag -1, PPARg SRC2 recr 15, SRC2 TRFRET art 1592 and SRC1 TRFRET art 1958.
COc1ccccc1N1CCN(CCC(=O)Nc2ccc3c(c2)OCO3)CC1 was read as PPARg SRC-1 ag 5, PPARg SRC-3 ag 6, PPARg SRC2 recr 4 and SRC2 TRFRET art 1489.

Screening results (PubChem)
